Data from PubChem BioAssay (NCATS).
Where “and” joins values, the source holds several entries; their conditions need not be identical. Identical values can stand only once. Inconclusive results are not listed. Calls of active or inactive are those of the source. Unless noted, calls follow the shape of the dose curve; as a rule, active = well fitted curve in the direction sought with a large enough effect; inconclusive = small, poorly fitted or top-dose-only effect, or another doubt; inactive = no such curve, though single readings can be large; an effect the other way counts as inactive or inconclusive.

Tests used:
[1] = biological target: Cellular tumor antigen p53 (Homo sapiens) (UniProt P04637); assay: Primary qHTS for small molecule compounds that upregulate eGFP-tagged delta133p53alpha (in N-terminal) cells. (AID 2060322); details: NCI-H358 eGFP-delta133p53alpha fluorescence, 24 h; activation: hits give high values;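 also: cells pre-induced with doxycycline then dosed without doxycycline; series mostly up to about 56 µM; 0% = DMSO vehicle and 100% = reference activator; nearly all actives have a fitted effect of over 75% in size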
Outline: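 NCI-H358 cells pre-induced 24 h with 10 ng/ml doxycycline for eGFP-delta133p53alpha, plated dox-free and exposed 24 h at 37C to titrated compounds. Fixed, Hoechst-stained; gated GFP peak intensity by laser scanning cytometry, normalized to DMSO (0%) and 57.5 uM 5-azacytidine (100%).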

[2] = biological target: Cellular tumor antigen p53 (Homo sapiens) (UniProt P04637); assay: Primary qHTS for small molecule compounds that upregulate eGFP-tagged delta133p53alpha (in C-terminal) cells. (AID 2060324);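 also: 0% = DMSO wells and 100% = 57.5 µM 5-azacytidine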
Outline: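 Readout: filtered GFP peak intensity of gated cells (laser scanning cytometer), normalized plate-wise to intraplate controls, DMSO wells = 0% activity. Cells: NCI-H358 D133p53a-eGFP, dox 100 ng/ml 24 h beforehand, then compound 24 h, 37 °C.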

[3] = biological target: Aldehyde dehydrogenase, mitochondrial (Homo sapiens) (UniProt P05091); assay: qHTS for Inhibitors of the Aldehyde Dehydrogenase Family (ALDH2) Validation screens (AID 2061302; active = well fitted inhibition curve with a large enough effect; title and protocol of this record describe different tests;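 also: plate controls were DMSO vehicle for no effect and maximal DPI positive control response for full effect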)
[4] = biological target: Aldehyde dehydrogenase, mitochondrial (Homo sapiens) (UniProt P05091); assay: qHTS for Inhibitors of the Aldehyde Dehydrogenase Family (ALDH2) Primary screen (AID 2061308);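 also: plate controls were vehicle for no effect and reference inhibitor for full effect; nearly all actives have a fitted effect of over 55% in size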
[5] = biological target: Retinaldehyde dehydrogenase 3 (Homo sapiens) (UniProt P47895); assay: qHTS for Inhibitors of the Aldehyde Dehydrogenase Family (ALDH1A3) Validation screen (AID 2061312); also: % is scaled to controls: 0 for no effect and ±100 for the full control effect; nearly all actives have a fitted effect of over 45% in size
[6] = biological target: Retinaldehyde dehydrogenase 3 (Homo sapiens) (UniProt P47895); assay: qHTS for Inhibitors of the Aldehyde Dehydrogenase Family (ALDH1A3) Primary screen (AID 2061315);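 also: plate controls were DMSO vehicle for no effect and reference inhibitor for full effect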
[7] = BET inhibitor-based combinations targeting novel dependencies in MECOM-rearranged (r) AML: SET-2 cell line (AID 2202231); details: SET-2 AML cells viability, CellTiter-Glo luminescence, 48 h; viability: hits give low values, concentration not given here; also: nearly all actives have a fitted effect of over 35% in size; also: potency is read from the fitted curve at half-maximal effect;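 as to viability: plate controls were DMSO treated cells for no effect and wells without cells for full effect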
Outline: (§1)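 AML cell lines seeded at 500 cells/well, treated with 11-point dose curves for 48 h. Viability by CellTiter-Glo luminescence, normalised to DMSO and empty wells; activity expressed as AUC and per-cell-line Z-transformed AUC.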

[8] = BET inhibitor-based combinations targeting novel dependencies in MECOM-rearranged (r) AML: MV-4-11 cell line (AID 2202233); also: nearly all actives have a fitted effect of over 45% in size; also: potency is read from the fitted curve at half-maximal effect
Outline: (§2)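 Cells at 500/well were exposed for 48 hr to MIPE v5.0 drugs as 11-point dose curves. Viability was read by CellTiter-Glo luminescence and normalized to DMSO and empty-well controls. Activity was expressed as AUC and per-cell-line Z-AUC.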

[9] = BET inhibitor-based combinations targeting novel dependencies in MECOM-rearranged (r) AML: HNT-34 cell line (AID 2202234);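 also: plate controls were vehicle wells for no effect and cell-free wells for full effect; nearly all actives have a fitted effect of over 35% in size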
Outline: as §2

[10] = BET inhibitor-based combinations targeting novel dependencies in MECOM-rearranged (r) AML: AML-191 cell line (AID 2202236; also: nearly all actives have a fitted effect of over 35% in size; also: potency is read from the fitted curve at half-maximal effect)
Outline: as §1

[11] = BET inhibitor-based combinations targeting novel dependencies in MECOM-rearranged (r) AML: AML-194 cell line (AID 2202237; also: nearly all actives have a fitted effect of over 40% in size; also: potency is read from the fitted curve at half-maximal effect)
Outline: as §1

[12] = BET inhibitor-based combinations targeting novel dependencies in MECOM-rearranged (r) AML: OCI-AML3 cell line (AID 2202232); details: Potency: OCI-AML3 viability; also: potency is read from the fitted curve at half-maximal effect; nearly all actives have a fitted effect of over 35% in size
Outline: as §1

[13] = BET inhibitor-based combinations targeting novel dependencies in MECOM-rearranged (r) AML: UCSD-AML1 cell line (AID 2202235); also: nearly all actives have a fitted effect of over 40% in size; also: potency is read from the fitted curve at half-maximal effect
Outline: as §2

Sequence of Cellular tumor antigen p53 (Homo sapiens) (P04637 whole entry, looked up): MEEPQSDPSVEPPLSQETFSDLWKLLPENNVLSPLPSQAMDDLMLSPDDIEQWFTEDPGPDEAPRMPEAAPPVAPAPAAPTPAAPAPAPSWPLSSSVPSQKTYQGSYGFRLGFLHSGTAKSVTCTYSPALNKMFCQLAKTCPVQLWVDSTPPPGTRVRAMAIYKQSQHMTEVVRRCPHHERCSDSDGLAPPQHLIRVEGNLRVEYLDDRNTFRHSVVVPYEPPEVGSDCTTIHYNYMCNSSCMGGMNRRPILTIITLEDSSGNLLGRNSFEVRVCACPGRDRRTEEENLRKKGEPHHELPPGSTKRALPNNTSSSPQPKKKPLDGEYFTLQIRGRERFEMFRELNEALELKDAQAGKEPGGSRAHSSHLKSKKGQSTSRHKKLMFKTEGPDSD

O=C(O)CCc1ccc(NCc2cccc(Oc3ccccc3)c2)cc1
inactive: activation [1] -48.8% and -14.3% and -8.5% | Potency [2] | Potency [3] | Potency [4] | Potency [5] | Potency [6] | viability [7] 117% | Potency [8] | Potency [9] | Potency [10] | Potency [11]

CCc1cncnc1N1CCN(Cc2nc3ccc(C(F)(F)F)cc3[nH]2)CC1
active: Potency [7] 14800 nM | Potency [12] 11800 nM | Potency [8] 18600 nM | Potency [10] 13200 nM
inactive: activation [1] -18% and -36.7% and 26.8% | Potency [2] | Potency [3] | Potency [4] | Potency [5] | Potency [6] | Potency [13]

CC[C@]1(O)CC2CN(CCc3c([nH]c4ccccc34)[C@@](C(=O)OC)(c3cc4c(cc3OC)N(C)[C@H]3[C@@](O)(C(=O)OC)[C@H](OC(C)=O)[C@]5(CC)C=CCN6CC[C@]43[C@@H]65)C2)C1 (some centres not stated)
active: Potency [7] 742 nM | Potency [12] 296 nM | Potency [8] 263 nM | Potency [13] 263 nM | Potency [10] 296 nM | Potency [11] 296 nM
inactive: activation [1] 4.91% | Potency [2] | Potency [3] | Potency [4] | Potency [5] | Potency [6]

CC(=O)N[C@@H](CS)C(=O)O
inactive: activation [1] 11.9% and -21.2% | Potency [2] | Potency [3] | Potency [5]

N[C@@H](COP(=O)(O)O)C(=O)O
inactive: activation [1] -2.51% and -5.8% | Potency [2] | Potency [3] | Potency [5]

Nc1ncnc2c1nc(Br)n2C1OC2COP(=O)(O)O[C@@H]2C1O (some centres not stated)
inactive: activation [1] -6.56% | Potency [2] | Potency [3] | Potency [5]

COc1cc(Cc2cnc(N)nc2N)cc(OC)c1OC
inactive: activation [1] -5.08% and -24.5% | Potency [2] | Potency [3] | Potency [5]

CN(C)C(=O)[C@H](O)[C@H](Cc1ccccc1)NC(=O)c1cc2cc(Cl)ccc2[nH]1
inactive: activation [1] -2.47% and -33.3% and 7.64% | Potency [2] | Potency [3] | Potency [4] | Potency [5] | Potency [6] | viability [7] 95.3% | Potency [13] | Potency [10] | Potency [11]

CN(C)c1nc(N)c(C(=O)N=C(N)N)nc1Cl
inactive: activation [1] -52.6% | Potency [2] | Potency [3] | Potency [5]

Cc1nc2sccn2c(=O)c1CCN1CCC(=C(c2ccc(F)cc2)c2ccc(F)cc2)CC1
inactive: activation [1] -20.9% and -40.8% | Potency [2] | Potency [3] | Potency [5]

CN(CC[C@@H](Oc1ccc(C(F)(F)F)cc1)c1ccccc1)CC(=O)O
inactive: activation [1] 2.22% | Potency [2] | Potency [3] | Potency [5]
